# Results filed as inconclusive are left out. The source made the active and inactive calls. How the source made its calls: active means hit-call score of the fitted dose curve at least 0.9, where 1 is the maximum; inconclusive means response in the unintended direction; inactive means score below 0.9.
# Biological target: human Constitutive Androstane Receptor (CAR), NR1I3 (gene 9970) (UniProt Q14994)
# Test: NVS_NR_hCAR_Antagonist: NovaScreen (NVS) Nuclear Receptor Binding Assay for human Constitutive Androstane Receptor Antagonism (CAR) (AID 2283344)
# Summary of the method: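 Single 25 uM duplicate primary screen, with concentration-series follow-up on actives. Cell-free binding format run in antagonist mode, TR-FRET signal taken 1 h post-dose; activity is signal loss relative to DMSO.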
# Chain of human Constitutive Androstane Receptor (CAR), NR1I3 (gene 9970) (Q14994 whole entry, looked up): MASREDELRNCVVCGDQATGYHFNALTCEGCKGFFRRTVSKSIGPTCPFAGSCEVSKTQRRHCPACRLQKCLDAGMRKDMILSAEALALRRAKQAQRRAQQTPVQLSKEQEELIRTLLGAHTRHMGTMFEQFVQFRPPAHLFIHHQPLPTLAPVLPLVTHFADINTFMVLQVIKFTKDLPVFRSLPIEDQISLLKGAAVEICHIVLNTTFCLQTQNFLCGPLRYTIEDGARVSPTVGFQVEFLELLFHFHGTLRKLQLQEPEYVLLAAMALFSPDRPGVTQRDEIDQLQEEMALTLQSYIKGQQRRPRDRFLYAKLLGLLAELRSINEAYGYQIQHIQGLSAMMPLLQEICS
SMILES,outcome,AC50
CCCCc1ccc2c(n1)[C@@H](c1ccc(OC)cc1C[C@H](C)C(=O)O)[C@H](C(=O)O)[C@H]2c1ccc2c(c1)OCO2,inactive,
O=C(OCCCCCOC(=O)c1ccccc1)c1ccccc1,inactive,
CCCCCCCCCCCC(=O)OC,inactive,
COc1cc(-c2nc(NC(=O)c3cc4cc(C)cc(C)c4n3CC(=O)O)sc2CCC2CCCCC2)c(OC)cc1Cl,,3.54 µM (active)

# Biological target: bovine Estrogen Receptor (ER), ESR1 (gene 407238) (UniProt P49884)
# Sequence (P49884 whole entry, looked up): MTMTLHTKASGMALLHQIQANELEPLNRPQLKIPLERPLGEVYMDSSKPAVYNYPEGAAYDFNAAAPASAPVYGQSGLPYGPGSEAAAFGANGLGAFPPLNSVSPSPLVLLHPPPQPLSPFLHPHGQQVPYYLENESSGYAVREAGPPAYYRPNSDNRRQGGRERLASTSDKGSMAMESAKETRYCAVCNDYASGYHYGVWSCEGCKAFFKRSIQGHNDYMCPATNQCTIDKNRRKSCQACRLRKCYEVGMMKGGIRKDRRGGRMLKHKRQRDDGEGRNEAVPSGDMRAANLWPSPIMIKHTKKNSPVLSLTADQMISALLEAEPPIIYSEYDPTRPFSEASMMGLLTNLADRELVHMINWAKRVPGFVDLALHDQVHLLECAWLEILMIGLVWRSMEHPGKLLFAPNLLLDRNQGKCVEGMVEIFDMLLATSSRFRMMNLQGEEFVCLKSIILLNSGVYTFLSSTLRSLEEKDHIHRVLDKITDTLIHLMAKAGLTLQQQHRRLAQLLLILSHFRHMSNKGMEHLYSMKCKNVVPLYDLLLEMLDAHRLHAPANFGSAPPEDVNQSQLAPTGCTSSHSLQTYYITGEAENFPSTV
# Test: NVS_NR_bER: NovaScreen (NVS) Nuclear Receptor Binding Assay for bovine Estrogen Receptor (ER) (AID 2283345);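 further: actives lower the bound radioligand count which means they displace the ER ligand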
# Summary of the method: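 Cell-free radioligand binding with bovine uterine membrane extracts, read 18 hours after dosing by scintillation counting. Loss of signal versus DMSO baseline indicates displacement. Primary screen run in duplicate at 25 uM, actives followed in concentration series.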
SMILES,outcome,AC50
Cc1ccc(Cl)cc1,inactive,
CNCc1cc(F)ccc1Oc1ccc(Cl)c(Cl)c1,inactive,
CCCc1cc(=O)[nH]c(=S)[nH]1,,25 µM (active)
O=C(O)Cc1ccccc1Nc1c(Cl)cccc1Cl,inactive,
COc1ccc2c(c1)c(CC(=O)O)c(C)n2C(=O)c1ccc(Cl)cc1,inactive,
CN[C@H]1CC[C@@H](c2ccc(Cl)c(Cl)c2)c2ccc(S(N)(=O)=O)cc21,inactive,
Oc1ccc2ccccc2c1N=Nc1ccccc1,inactive,
CCCCCCCCCCCCCCCCCC(=O)O,inactive,
COC(=O)c1ccc(O)cc1,inactive,
COc1cc(-c2nc(NC(=O)c3cc4cc(C)cc(C)c4n3CC(=O)O)sc2CCC2CCCCC2)c(OC)cc1Cl,inactive,

# Biological target: Estrogen receptor (Homo sapiens) (UniProt P03372)
# Sequence (P03372 whole entry, looked up, the tested form may be a part): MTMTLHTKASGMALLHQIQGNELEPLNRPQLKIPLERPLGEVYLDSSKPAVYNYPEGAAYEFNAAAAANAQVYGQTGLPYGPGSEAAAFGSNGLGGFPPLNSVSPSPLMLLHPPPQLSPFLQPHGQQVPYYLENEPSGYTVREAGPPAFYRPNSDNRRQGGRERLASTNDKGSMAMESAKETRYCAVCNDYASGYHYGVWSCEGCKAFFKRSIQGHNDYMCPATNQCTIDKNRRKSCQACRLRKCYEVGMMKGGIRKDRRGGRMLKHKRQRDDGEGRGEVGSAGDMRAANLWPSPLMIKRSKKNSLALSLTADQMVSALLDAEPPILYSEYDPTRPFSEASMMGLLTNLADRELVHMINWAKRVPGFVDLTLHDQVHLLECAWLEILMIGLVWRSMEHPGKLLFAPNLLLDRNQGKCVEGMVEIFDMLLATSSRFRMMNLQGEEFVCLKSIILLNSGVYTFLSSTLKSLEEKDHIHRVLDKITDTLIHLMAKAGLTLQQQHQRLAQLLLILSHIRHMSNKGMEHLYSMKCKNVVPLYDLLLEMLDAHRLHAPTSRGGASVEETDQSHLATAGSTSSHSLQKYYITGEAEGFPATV
# Test: OT_ER_ERaERa_1440: Odyssey Thera (OT) 24-hour HEK293T Protein-Complementation Assay for Estrogen Receptor-alpha/-alpha Homodimer (AID 2283349);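 further: hits raise fluorescence above DMSO for agonists and antagonists alike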
# Summary of the method: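 Stably transfected HEK293T; ERα LBD homodimer PCA. 24 h dosing, fluorescence intensity read, gain-of-signal vs DMSO.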
row,SMILES,outcome
1,FC(F)(F)C(F)(F)C(F)(F)C(F)(F)C(F)(F)C(F)(F)CCI,inactive
2,CC1(C)CC(N=C=O)CC(C)(CN=C=O)C1 (stereo not drawn),inactive
3,c1cc(-c2ccncc2)ccn1,inactive
4,C=CCc1ccc(O)c(OC)c1,inactive
5,CC(=O)OC/C=C(\C)CCC=C(C)C,inactive
6,Cc1ccc(Cl)cc1,inactive
7,O=[N+]([O-])C(CO)(CO)CO,inactive
8,CCCCCCCCCCCCCCCC,inactive
9,CC1(C)NC(=O)NC1=O,inactive
10,CCCCc1ccc2c(n1)[C@@H](c1ccc(OC)cc1C[C@H](C)C(=O)O)[C@H](C(=O)O)[C@H]2c1ccc2c(c1)OCO2,inactive
11,O=C(OCCCCCOC(=O)c1ccccc1)c1ccccc1,inactive
12,CNCc1cc(F)ccc1Oc1ccc(Cl)c(Cl)c1,inactive
13,CCCc1cc(=O)[nH]c(=S)[nH]1,inactive
14,O=C(O)Cc1ccccc1Nc1c(Cl)cccc1Cl,inactive
15,Cc1cc(=O)[nH]c(=S)[nH]1,inactive
16,COc1ccc2c(c1)c(CC(=O)O)c(C)n2C(=O)c1ccc(Cl)cc1,inactive
17,CC(CO)OC(C)CO (stereo not drawn) (tested in a mixture with another compound),inactive
18,CN[C@H]1CC[C@@H](c2ccc(Cl)c(Cl)c2)c2ccc(S(N)(=O)=O)cc21,inactive
19,CC(=O)C(C)=CC1C(C)=CCCC1(C)C (stereo not drawn),inactive
20,CCCCCCCCCCCC(=O)OC,inactive
21,CCNc1cccc(C)c1,inactive
22,Oc1ccc2ccccc2c1N=Nc1ccccc1,inactive
23,Cc1ccc(C)c(O)c1C,inactive
24,CCCCCCCCCCCCCCCCCC(=O)O,inactive
25,OC[C@@H](O)[C@@H](O)[C@H](O)[C@H](O)CO,inactive
26,COC(=O)c1ccc(O)cc1,inactive
27,C[C@]12C=CC(=O)C=C1CC[C@@H]1[C@@H]2C(=O)C[C@@]2(C)[C@H]1CC[C@]2(O)C(=O)CO,inactive
28,COc1cc(-c2nc(NC(=O)c3cc4cc(C)cc(C)c4n3CC(=O)O)sc2CCC2CCCCC2)c(OC)cc1Cl,inactive
29,Clc1cc(Cl)c(Cl)cc1Cl,inactive

# Biological target: Bile acid receptor (Homo sapiens) (UniProt Q96RI1)
# Sequence (Q96RI1 whole entry, looked up): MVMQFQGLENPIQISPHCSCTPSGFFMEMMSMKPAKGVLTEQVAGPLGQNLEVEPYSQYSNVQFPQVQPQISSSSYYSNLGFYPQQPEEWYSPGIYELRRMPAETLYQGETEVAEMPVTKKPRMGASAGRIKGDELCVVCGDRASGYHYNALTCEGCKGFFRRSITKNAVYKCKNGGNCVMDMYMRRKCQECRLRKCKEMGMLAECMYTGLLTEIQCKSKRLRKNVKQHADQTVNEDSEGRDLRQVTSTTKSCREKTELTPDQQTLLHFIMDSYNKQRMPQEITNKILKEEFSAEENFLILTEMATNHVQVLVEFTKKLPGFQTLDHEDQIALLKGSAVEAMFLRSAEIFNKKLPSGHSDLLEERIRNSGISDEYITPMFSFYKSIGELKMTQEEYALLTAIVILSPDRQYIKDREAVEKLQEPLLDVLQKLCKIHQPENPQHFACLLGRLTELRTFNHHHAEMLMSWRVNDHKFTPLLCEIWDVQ
# Test: NVS_NR_hFXR_Antagonist: NovaScreen (NVS) Nuclear Receptor Binding Assay for human Farnesoid X Receptor Antagonism (FXR) (AID 2283350)
# Summary of the method: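 Antagonist-format time-resolved FRET binding assay with extracted human receptor protein, read 1 hour after compound addition. Compounds first screened at 25 uM in duplicate, then actives tested in concentration series, with loss of signal relative to DMSO.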
row,SMILES,outcome
1,Cc1ccc(Cl)cc1,inactive
2,CCCCCCCCCCCC(=O)OC,inactive
3,COc1cc(-c2nc(NC(=O)c3cc4cc(C)cc(C)c4n3CC(=O)O)sc2CCC2CCCCC2)c(OC)cc1Cl,inactive

# Biological target: Estrogen receptor (Homo sapiens) (UniProt P03372)
# Test: OT_ER_ERaERa_0480: Odyssey Thera (OT) 8-hour HEK293T Protein-Complementation Assay for Estrogen Receptor-alpha/-alpha Homodimer (AID 2283351);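 further: rise in fluorescence from reassembled reporter fragments on ERα LBD homodimer in nucleus or whole cell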
# Summary of the method: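 HEK293T cells stably expressing a PCA pair of ER alpha LBD (residues 310-547) were dosed for 8 hours. The gain in fluorescence intensity, nuclear for agonists and whole-cell for antagonists, was measured by laser scanning cytometry against DMSO vehicle.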
row,SMILES,outcome
1,FC(F)(F)C(F)(F)C(F)(F)C(F)(F)C(F)(F)C(F)(F)CCI,inactive
2,CC1(C)CC(N=C=O)CC(C)(CN=C=O)C1 (stereo not drawn),inactive
3,c1cc(-c2ccncc2)ccn1,inactive
4,C=CCc1ccc(O)c(OC)c1,inactive
5,CC(=O)OC/C=C(\C)CCC=C(C)C,inactive
6,Cc1ccc(Cl)cc1,inactive
7,O=[N+]([O-])C(CO)(CO)CO,inactive
8,CCCCCCCCCCCCCCCC,inactive
9,CC1(C)NC(=O)NC1=O,inactive
10,CCCCc1ccc2c(n1)[C@@H](c1ccc(OC)cc1C[C@H](C)C(=O)O)[C@H](C(=O)O)[C@H]2c1ccc2c(c1)OCO2,inactive
11,O=C(OCCCCCOC(=O)c1ccccc1)c1ccccc1,inactive
12,CNCc1cc(F)ccc1Oc1ccc(Cl)c(Cl)c1,inactive
13,CCCc1cc(=O)[nH]c(=S)[nH]1,inactive
14,Cc1cc(=O)[nH]c(=S)[nH]1,inactive
15,CC(CO)OC(C)CO (stereo not drawn) (tested in a mixture with another compound),inactive
16,CN[C@H]1CC[C@@H](c2ccc(Cl)c(Cl)c2)c2ccc(S(N)(=O)=O)cc21,inactive
17,CC(=O)C(C)=CC1C(C)=CCCC1(C)C (stereo not drawn),inactive
18,CCCCCCCCCCCC(=O)OC,inactive
19,CCNc1cccc(C)c1,inactive
20,Oc1ccc2ccccc2c1N=Nc1ccccc1,inactive
21,Cc1ccc(C)c(O)c1C,inactive
22,CCCCCCCCCCCCCCCCCC(=O)O,inactive
23,OC[C@@H](O)[C@@H](O)[C@H](O)[C@H](O)CO,inactive
24,COC(=O)c1ccc(O)cc1,inactive
25,C[C@]12C=CC(=O)C=C1CC[C@@H]1[C@@H]2C(=O)C[C@@]2(C)[C@H]1CC[C@]2(O)C(=O)CO,inactive
26,COc1cc(-c2nc(NC(=O)c3cc4cc(C)cc(C)c4n3CC(=O)O)sc2CCC2CCCCC2)c(OC)cc1Cl,inactive
27,Clc1cc(Cl)c(Cl)cc1Cl,inactive

# From PubChem BioAssay (EPA / NIEHS)
